We go through 20 compounds from PubChem BioAssay AID485290 (National Center for Advancing Translational Sciences (NCATS), 2010).

Where “and” joins values, the source holds several entries; their conditions need not be identical. Equal entries are not always repeated. The whole screen tested about 350,000 compounds, of which about 990 (0.28%) were called active. A call without a number means that no potency is given here. Another 2% or so got no clear call; they are omitted. Calls come from the whole dose curve; as a rule, active = well fitted inhibition curve with a large enough effect; inconclusive = small, poorly fitted or top-dose-only effect; inactive = no such curve, though single readings can be large or run the other way. The full list was thinned out, with actives kept by preference. Where a structure was tested more than once in an assay, its records may differ in their call.
Potency is the fitted concentration of half-maximal effect.

The target of the experiment is Tyrosyl-DNA phosphodiesterase 1 (Homo sapiens) (UniProt Q9NUW8). The experiment is described as follows: qHTS Assay for Inhibitors of Tyrosyl-DNA Phosphodiesterase (TDP1). Note: nearly all actives have a fitted effect of over 40% in size. Particulars: recombinant TDP1, AlphaScreen DNA substrate cleavage; series mostly up to 130 µM. The text has this: NIH Molecular Libraries Probe Production Network [MLPCN]
Tyrosyl-DNA phosphodiesterase 1 (Homo sapiens), sequence (Q9NUW8 whole entry, looked up): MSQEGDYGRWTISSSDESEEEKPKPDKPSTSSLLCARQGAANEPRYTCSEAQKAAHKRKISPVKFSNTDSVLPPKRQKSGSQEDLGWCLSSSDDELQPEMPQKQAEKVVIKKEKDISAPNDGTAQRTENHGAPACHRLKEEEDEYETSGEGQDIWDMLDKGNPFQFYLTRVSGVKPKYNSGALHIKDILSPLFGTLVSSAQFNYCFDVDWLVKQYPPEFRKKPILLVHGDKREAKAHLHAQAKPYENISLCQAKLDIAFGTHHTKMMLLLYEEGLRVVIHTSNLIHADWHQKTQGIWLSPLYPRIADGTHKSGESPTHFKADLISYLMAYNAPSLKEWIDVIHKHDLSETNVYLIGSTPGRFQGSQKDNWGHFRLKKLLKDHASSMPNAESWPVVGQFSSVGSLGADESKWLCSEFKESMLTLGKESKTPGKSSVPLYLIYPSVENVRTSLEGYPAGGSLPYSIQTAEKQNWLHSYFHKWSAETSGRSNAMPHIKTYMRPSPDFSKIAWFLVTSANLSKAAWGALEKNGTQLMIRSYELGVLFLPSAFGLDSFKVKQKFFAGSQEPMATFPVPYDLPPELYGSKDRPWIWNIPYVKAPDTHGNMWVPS
NIH Chemical Genomics Center [NCGC]
Assay Provider: Yves Pommier and Christophe Marchand, National Cancer Institute
Assay Title: qHTS Assay for Inhibitors of Tyrosyl-DNA Phosphodiesterase (TDP1); note: nearly all actives have a fitted effect of over 40% in size
Human tyrosyl-DNA phosphodiesterase I (Tdp1) is a rational anticancer target because this enzyme is involved in the repair of DNA lesions created by the trapping of human DNA topoisomerase I (Top1) following treatment by anticancer agents such as camptothecins. Recombinant Tdp1 was expressed and purified from E. coli in the laboratory (Anthony et al, Nucleic Acids Research, 2007, Vol. 35, 4474-4484). A Tdp1 DNA substrate bearing a 5' biotin and a 3' phospho-tyrosine was obtained by custom synthesis. This oligonucleotidic DNA substrate was subsequently coupled to a fluorescein isothiocyanate (FITC) group via the free amino group present on the phospho-tyrosine. Tdp1 was screened against the NCGC small molecule library using the AlphaScreen (AS) detection method in which a streptavidin donor AS bead is bound at the 5' end and an anti-FITC AS acceptor bead is bound at the 3' end of the DNA oligonucleotidic substrate. In the presence of Tdp1, the enzyme cleaves the tyrosine-FITC group, leaving a 3' end phosphate on the DNA substrate. This cleavage reaction results in a loss of signal in AS.
[1] 3 ul of buffer is dispensed in columns 3 & 4 as negative control (no enzyme and maximum signal),
[2] 3 ul of enzyme (1 nM final) is dispensed in columns 1,2, 5-48,
[3] 1 ul of substrate (15 nM final) is dispensed throughout the plate,
[4] 1 ul of AS donor/acceptor bead mix (10 ug/ml final) is dispensed throughout the plate
3 ul of Tdp1 enzyme is dispensed to 1536-well Kalypsys black solid bottom plates. Compounds and controls (23 nl) are transferred via Kalypsys Pin Tool. The plates are incubated for 15 min at room temperature, and then 1 ul of substrate is added to start the reaction. After 5 min incubation at room temperature, 1 ul of AS donor/acceptor bead mix is added and the plates are further incubated for 10 min at room temperature. The detection is then performed on a PerkinElmer Envision reader.
In the case of `CC(C)Nc1nc(Cl)nc(NC(C)C)n1`, the Potency entry is “inactive and 28.2 µM (active)”.

In the case of `CCC(CCC(C)C1CCC2C3CC=C4CC(O)CC[C@@]4(C)C3CC[C@@]12C)C(C)C` (stereo not given in full), the Potency result was “inactive”. Turning to `CN1[C@H]2CC(OC(=O)[C@@H](CO)c3ccccc3)C[C@H]1[C@H]1O[C@H]12` (stereo not given in full), the activity change, negative = inhibition was 5.13% [at 21 µM] (inactive).

Take `CC(=O)[O][Sn]([c]1ccccc1)([c]1ccccc1)[c]1ccccc1`: the Potency result was “inactive”. Take `C=CC#N`: the Potency result is “inactive”. As for `Cc1cccc2c3c(ccc12)C1=C(C(=O)C3=O)C(C)CO1` (stereo not given), the Potency result is “inactive”.

On to `O=NO`, for which the Potency result is “inactive”. For `O=C(O)c1cc[c]([Sb](=[O])([OH])[OH])cc1[N+](=O)[O-]`, the Potency is 1.58 µM (active).

As to `CN(C)C[C@H]1CCCC[C@]1(O)c1cccc(O)c1`, the Potency entry was “inactive”. For `CCCCC/C=C\C/C=C\C/C=C\C/C=C\CCCCCC(=O)NCCO`, the Potency result is “inactive and 39.8 µM (active)”. With `CCCCCCCCCCCCN=C(N)N`, the Potency entry was “inactive”. As for `CC(CCC(=O)O)C1CCC2C3C(O)C[C@@H]4CC(O)CC[C@@]4(C)C3CC[C@@]12C` (stereo not given in full), the Potency entry was “inactive”. On the same count and under the same terms, the result for `C[C@@H]1C[C@H]2CC[C@H](O2)[C@H](C)C(=O)O[C@@H](C)C[C@@H]2CC[C@@H](O2)[C@@H](C)C(=O)O[C@H](C)C[C@H]2CC[C@H](O2)[C@H](C)C(=O)O[C@@H](C)C[C@@H]2CC[C@@H](O2)[C@@H](C)C(=O)O1` reads “inactive”; that for `CC(C)(O/N=C(\C(=O)N[C@@H]1C(=O)N2C(C(=O)[O-])=C(C[n+]3ccccc3)CS[C@@H]12)c1csc(N)n1)C(=O)O`, 12.6 µM (active); that for `O=C1CCc2cccc3c2N1CC3`, “inactive”. In the case of `CCCCC/C=C\C/C=C\C/C=C\CCCCCCC(=O)NCCO`, the Potency result was “inactive”. With `Nc1ccc(-c2ccc(N)c(N)c2)cc1N`, the Potency result is “inactive”. For `CCN(CC)c1nc(C)cc(OP(=S)(OC)OC)n1`, the Potency entry is “inactive”. For `CC(=O)CC(C)C`, the Potency entry is “inactive”. Same read-out and setting: the result for `S=P(c1ccccc1)(c1ccccc1)c1c(-c2ccccc2)[nH]c2ccccc12` reads “inactive”.
